Autofluor counter – flagged as autofluorescent in microsphere protease counterscreen; 3.1% of 360,000 active; fluorescence intensity (no concentration beside the values); compound autofluorescence counterscreen, microsphere flow cytometry; stronger effect = higher value; in the data active means fluorescence intensity above about 16000; inconclusive means no clear call, values can overlap the other calls
Anthrax LF prot – Bacillus anthracis LF protease inhibitors, primary screen, biochemical, multiplex microsphere, MLPCN library | inhibition, % at 10 µM | multiplex microsphere protease cleavage assay | AID 588501, 2011 | Lethal factor (Bacillus anthracis), P15917 | 0.12% of 360,000 active; further: plate controls were buffer without enzyme for full effect and enzyme alone for no effect
BoNT A protease – BoNT/A light chain protease inhibitors, primary screen, biochemical, flow cytometry, MLPCN library | Botulinum neurotoxin type A light chain protease (Clostridium botulinum A str. ATCC 3502) | multiplex microsphere protease substrate cleavage | inhibition, % at 10 µM | 0.17% of 360,000 active | AID 588499, 2011; further: plate controls were buffer without enzyme for full effect and enzyme alone for no effect
MazEF act – activators of E. coli MazEF toxin-antitoxin RNase, primary screen, biochemical, fluorescence, uHTS | Endoribonuclease toxin MazF (Escherichia coli (strain K12)), P0AE70 | FAM/BHQ RNA-DNA oligo cleavage fluorescence, 5 h | activation, % at 20 µM | 0.32% of 350,000 active | AID 504720, 2011; in the data active means activation above about 50%
Target sequence (P0AE70 whole entry, looked up): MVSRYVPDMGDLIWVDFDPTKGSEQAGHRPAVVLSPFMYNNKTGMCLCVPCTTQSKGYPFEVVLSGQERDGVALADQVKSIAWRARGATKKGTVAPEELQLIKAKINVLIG
BoNT F protease – BoNT/F light chain protease inhibitors, primary screen, biochemical, flow cytometry, MLPCN library; Multiplex microsphere protease cleavage assay; inhibition, % at 10 µM; 0.22% of 360,000 active; AID 588497, 2011; in the data active means inhibition above about 35%, passing the limit was not always enough; inconclusive means no clear call, values can overlap the other calls; further: plate controls were buffer without enzyme for full effect and enzyme alone for no effect
Starred values were filed as active, the others as inactive; u = inconclusive; x = no result shown. An excerpt weighted towards active compounds, which were near 3.7% of everything screened. Unless noted, no stated cut-off is given here; in the data, active means inhibition above about 30%; inconclusive means no clear call, values can overlap the other calls; inactive means below that.

SMILES	Autofluor counter	Anthrax LF prot	BoNT A protease	MazEF act	BoNT F protease
Cc1cc2c(cc1S(=O)(=O)CCC(=O)Nc1cccc(C(F)(F)F)c1)OCC(=O)N2	4434	-2	0	5	-4
CCN(C(=O)c1ccc(S(=O)(=O)N2CCOCC2)cc1)C1CCS(=O)(=O)C1 (centres undefined)	x	x	x	2	x
CC1CCN(c2ccc(-c3ccc(NC(=O)C(F)(F)F)cc3)nn2)CC1	5713	1	0	11	3
COc1ccccc1Oc1coc2cc(OCC(N)=O)ccc2c1=O	3638	19	0	2	41*
Cc1cc(N2C(=O)C3C4c5ccccc5C(c5ccccc54)C3C2=O)no1 (centres undefined)	21886*	-3	2	2	3
Cc1ccccc1NC(=O)Cc1nc(CSc2nnc(C3CCCCC3)n2N)cs1	22506*	-1	1	4	0
O=C(O)c1cc(-c2ccc(Cl)c(Cl)c2)n(-c2ccc(F)cc2)n1	3632	1	0	-9	-10
CCCOc1ccc(NC(=O)CC2C(=O)N(C)C(=S)N2Cc2cccs2)cc1 (centres undefined)	3106	-3	0	97*	-6
COC(=O)C1Cc2ccccc2CN1C(=O)CCl (centres undefined)	3117	0	0	6	3
CCOc1ccc(S(=O)(=O)N2CCOCC2)cc1NC(=O)CCOc1ccc(C(C)(C)C)cc1	6565	-5	-2	-3	3
CCc1noc(C)c1C(=O)Nc1nc(-c2cc(OC)ccc2OC)cs1	6592	4	1	5	6
O=C(N/C(=C\c1ccccc1)C(=O)N1CCOCC1)c1ccccc1Cl	42511*	-33	-142	3	-223
Cc1cccc(N2C(=O)CC(N(C(=O)c3ccco3)c3cccc(C)c3)C2=O)c1 (centres undefined)	17561*	0	u	-3	-7
Brc1ccc(NC(c2ccccc2)c2ccncc2)cc1 (centres undefined)	3456	3	-4	-5	-42
O=C1Nc2ccccc2/C1=C/c1cnc(-c2ccccc2)[nH]1	x	x	x	98*	x
Cc1nnc(NC(=O)CSc2nc3c(c(=O)n(C)c(=O)n3C)n2C(C)C)s1	4381	-1	1	3	4
CCOc1ccc(/C=N/NC(=O)c2nnn(-c3nonc3N)c2COc2ccc(F)cc2)cc1	3360	-14	-4	-26	u
O=C(CSCCO)Nc1cccc2ccccc12	22778*	-3	u	2	-4
Cc1nc(N2CCCCC2)c2c(C)c(C(=O)Nc3ccc4c(c3)OCCO4)sc2n1	3968	0	1	-12	0
c1ccc(-c2nnc3n2N=C(c2ccc4c(c2)OCO4)CS3)nc1	18035*	-1	5	9	6
COC(=O)n1c(=O)oc2ccc(S(=O)(=O)N3CCCCC3)cc21	4974	-7	0	1	2
Cc1cc(NC(=O)c2ccccc2)sc1C	2771	-2	0	3	2
Cc1cccnc1NC(=O)Nc1ccccc1	5425	-10	-1	-17	-4
Cc1ccc2c(c1)N(Cc1ccncc1)C(=O)C(C)O2 (centres undefined)	22957*	-3	2	10	2
O=C(Nc1ccc(F)cc1)c1cnc(-c2ccccc2)nc1-c1ccccc1	18660*	-8	u	4	8
SMILES	Autofluor counter	Anthrax LF prot	BoNT A protease	MazEF act	BoNT F protease
CCOP(=O)(OCC)c1nc(-c2cccc3ccccc23)oc1NCc1ccccc1	17554*	-5	-5	-4	-9
Cc1ccc(C)c(NC(=O)CCc2nnc3ccc(N4CCCCC4)nn23)c1	6039	-1	0	9	-3
C=CCn1c(SCCOc2ccc(OC)cc2)nnc1C(CO)NC(=O)c1ccc(OC)cc1 (centres undefined)	16235*	-12	17	8	24
CC(=O)c1cccc(NC(=O)CSc2nnc(-c3ccc(S(=O)(=O)N4CCCC4)cc3)o2)c1	21749*	1	1	-3	4
COc1cccc(CNCCSc2nnnn2C)c1	10456	-2	0	2	3
Cc1ccc(C(=O)Nc2ccc(Br)c(C(F)(F)F)c2)cc1	16589*	-1	-1	23	-4
Cc1noc(C)c1C(=O)OC(C(=O)NC1CCCC1)c1ccc(F)cc1 (centres undefined)	22114*	-1	-5	5	-6
CCOCCCNC(=O)c1c(C)c(C(=O)OCC)n(C)c1C	18479*	-8	u	1	8
O=C(Nc1ccccc1)c1nn(-c2ccccc2)c(=O)cc1C(F)(F)F	2834	-1	0	381*	-1
CCN1C[C@@H]2[C@@H]3C(=O)N(Cc4ccccc4)C(=O)[C@@H]3[C@](C)(C1=O)N2C(=O)c1ccccc1	3969	-1	0	8	-1
COc1cc(C2NC(=O)NC(C)=C2C(C)=O)ccc1O (centres undefined)	4516	-3	1	83*	1
Cc1nn(Cc2ccc(Cl)c(Cl)c2)c(C)c1NC(=O)c1cc(-c2ccc3c(c2)OCO3)on1	19313*	-19	u	-22	9
Cc1ccccc1OCCCCn1cnc2ccccc21	10525	-5	-2	-7	-6
CN1C(=O)C2C=CC1C1C(=O)N(c3ccccc3)C(=O)C21 (centres undefined)	21330*	-7	2	0	4
CCOC(=O)N1CCC(NS(=O)(=O)c2ccc3c(c2)oc(=O)n3C)CC1	16773*	2	2	-33	-1
CCOc1ccc(N(C(C)C(=O)NC(C)CC)S(C)(=O)=O)cc1 (centres undefined)	19908*	2	0	10	-1
CCOC(=O)c1ccc(NC(=O)Nc2ccc3c4c(cccc24)C(=O)N3CC)cc1	21257*	0	-2	35	-2
CSCC[C@H](NC(=O)Nc1cccc(Br)c1)C(=O)O	3557	-8	0	-4	-2
CCc1ccc2[nH]c(=O)c(C(c3nnnn3CC3CCCO3)N3CCCc4ccccc43)cc2c1 (centres undefined)	5509	-4	1	2	-10
O=C(Nc1cccc2[nH]ncc12)c1ccc(F)cc1	22322*	-5	u	11	2
CCc1cccc(NC(=O)CN2C(=O)NC3(CCCCCCC3)C2=O)c1	13579	-16	10	-6	8
O=C(c1ccc(Oc2ccccc2)cc1)c1nc2c(n1O)CCCC2	23776*	-1	u	-3	-5
